Test results reported in PubChem BioAssay AID1030 (National Center for Advancing Translational Sciences (NCATS), 2008).
About 16,000 (7.3%) of roughly 220,000 compounds were called active. Another 25% or so got no clear call; they are omitted. The entries come from a sample that favours actives as a whole. A number with no mark means an inactive call. Calls come from the whole dose curve; as a rule, active = well fitted inhibition curve with a large enough effect (not every such curve was filed as active); inconclusive = small, poorly fitted or top-dose-only effect, or another doubt; inactive = no such curve, though single readings can be large or run the other way.

molecular target: Aldehyde dehydrogenase 1A1 (Homo sapiens) (UniProt P00352); assay: qHTS Assay for Inhibitors of Aldehyde Dehydrogenase 1 (ALDH1A1); conditions: Purified ALDH1A1, NADH fluorescence, propionaldehyde substrate; series mostly up to 75.3 µM; activity, negative = inhibition: at the top concentration;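 for activity, negative = inhibition: plate controls were no enzyme wells and a reference inhibitor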
Potency is the fitted concentration of half-maximal effect.

Chain of Aldehyde dehydrogenase 1A1 (Homo sapiens) (P00352 whole entry, looked up): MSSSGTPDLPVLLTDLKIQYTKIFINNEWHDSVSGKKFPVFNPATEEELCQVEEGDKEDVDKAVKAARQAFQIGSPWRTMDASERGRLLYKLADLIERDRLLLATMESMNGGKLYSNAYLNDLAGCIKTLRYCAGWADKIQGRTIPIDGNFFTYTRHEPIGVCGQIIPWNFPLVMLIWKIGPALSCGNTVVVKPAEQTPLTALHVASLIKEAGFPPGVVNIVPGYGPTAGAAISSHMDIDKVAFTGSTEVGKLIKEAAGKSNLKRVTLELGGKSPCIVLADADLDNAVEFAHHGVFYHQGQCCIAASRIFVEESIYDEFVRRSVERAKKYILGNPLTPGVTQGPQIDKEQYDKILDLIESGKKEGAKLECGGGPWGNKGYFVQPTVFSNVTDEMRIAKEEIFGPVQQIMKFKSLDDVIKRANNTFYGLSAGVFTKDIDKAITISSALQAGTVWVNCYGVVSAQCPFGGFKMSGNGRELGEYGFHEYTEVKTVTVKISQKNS

SMILES | activity, negative = inhibition | Potency
O=C(c1ccc(F)cc1)n1c(=S)nc2ccccn21 | – | 25.1 µM (active)
O=C(CCSc1ccccc1)N1CCN(c2ccccc2F)CC1 | -54.1% | –
Cc1cccc(NC(=S)NC23CN4CN(CN(C4)C2)C3)c1 | 4.51% | –
CN(C)C(CNC(=O)c1ccc(S(=O)(=O)NCc2ccco2)cc1)c1ccccc1 (stereo unspecified) | 11.2% | –
Cn1cc(CN2CCCC(CO)C2)c(-c2ccc(Oc3ccccc3)cc2)n1 (stereo unspecified) | -3.15% | –
Cc1nn2c(c1-c1ccccc1)N=C(c1ccco1)CC2c1ccccc1 (stereo unspecified) | – | 22.4 µM (active)
Cc1ccc(-n2nc3cc(Cl)c(NC(=O)c4ccco4)cc3n2)cc1 | 7.28% | –
Cc1ccc(Nc2c(F)c(F)c(F)c(F)c2C(=O)O)c(C)c1 | 1.05% | –
C#CCNc1nc(C(C)C)nc2c1nnn2Cc1ccccc1F | – | 11.2 µM (active)
COc1cc(C)c(S(=O)(=O)N2CCOCC2)c(C)c1C | 1.4% | –
C=C(C)Cn1c(SCC(=O)NCc2ccco2)nc2sc3c(c2c1=O)CCC3 | – | 11.2 µM (active)
c1ccc(-c2ccccc2OCCN2CCCCC2)cc1 | -5.53% | –
CNC(=S)N1CCC(NC(=O)C(Cc2ccc(F)cc2)NC(C)=O)CC1 (stereo unspecified) | 0.163% | –
Cc1nn(CCOc2ccccc2)c(=O)n1-c1ccccc1F | -4.02% | –
CCCc1[nH]nc2c1C(c1c(C)nn(-c3ccccc3)c1Cl)C(C#N)=C(N)O2 (stereo unspecified) | -7.97% | –
CC(CC(=O)N1CCN(c2ccccc2)CC1)c1ccccc1 (stereo unspecified) | 13.1% | –
O=C(C1CCN(C2CCN(Cc3cccc4c3OCO4)CC2)CC1)N1CCOCC1 | -7.94% | –
COc1ccc(N(C(=O)c2cccnc2)S(=O)(=O)c2ccc3c(c2)n(C)c(=O)n3C)cc1 | -5.62% | –
COCCN(CCOC)S(=O)(=O)c1ccc(/C(O)=C(\C#N)c2nc3ccccc3[nH]2)cc1 | 2.62% | –
CN(C)/C=C(/C(=O)c1ccc(F)cc1)S(=O)(=O)c1ccc(F)cc1 | -0.904% | –
COCCn1c(C)cc(C(=O)CSc2ncnc3sc4c(c23)CCC4)c1C | -6.4% | –
COc1ccc(-n2c(C)cc(C(=O)CN3C(=O)NC4(CCc5ccccc54)C3=O)c2C)cc1 (stereo unspecified) | -6.6% | –
CCN1C(=O)N[C@@H](c2ccccc2)C(C(=O)OC)=C1C | 17.9% [at 13.5 µM] | –
Cn1sc(=O)c2cc(S(=O)(=O)NC3CC3)ccc21 | – | 0.501 µM (active)
NS(=O)(=O)c1ccc(N2C(=O)C3C4CC(C(Br)C4Br)C3C2=O)cc1 (stereo unspecified) | 6.76% | –
Cc1ccc(C(=O)O)cc1NC(=O)c1ccc(Cn2nc(C)c(Cl)c2C)o1 | -5.73% | –

SMILES | activity, negative = inhibition | Potency
Cc1ccc2nc(-c3ccncc3)cc(C(=O)Nc3ccc4c(c3)OCCO4)c2c1 | -5.9% | –
Cc1ccc(C(=O)N2CCCCCC2)cc1Br | 7.25% | –
CCC1CCCCN1C(=O)CSc1nc2c(c(=O)n(C)c(=O)n2C)n1C (stereo unspecified) | – | 12.6 µM (active)
CCOC(=O)CSC1=C(C#N)C(c2sccc2C)CC(=O)N1 (stereo unspecified) | 17.5% | –
NC(=O)c1ccsc1NC(=O)c1ccco1 | – | 25.1 µM (active)
O=C(Nc1ccc(NC(=O)c2ccco2)c(Cl)c1)c1cccc([N+](=O)[O-])c1 | 7.34% | –
CC(C(=O)O)n1cnc2sc3c(c2c1=O)CCCC3 (stereo unspecified) | 4.67% | –
CC(C)(C)n1nnnc1C(c1cccs1)N(Cc1cccnc1)CC1CCCO1 (stereo unspecified) | -7.58% | –
CCCNCc1cc(OCC)c(OCC(=O)Nc2ccccc2)cc1Br | 0.675% | –
O=C(COC(=O)c1ccccc1F)Nc1cc(S(=O)(=O)N2CCOCC2)ccc1N1CCCC1 | -11.1% | –
CC(=O)Nc1ccc(Nc2nc3c(S(=O)(=O)c4ccc(C)c(C)c4)nnn3c3ccccc23)cc1 | 139% | –
Cn1c(-c2ccc(F)cc2)cnc1SCC(=O)NNC(=O)Cc1ccccc1 | 0.789% | –
COc1cccc(C(O)Cc2nc3ccccc3n2C)c1OC (stereo unspecified) | 3.05% | –
CCCCSc1nc2ccccc2[nH]1 | -4.29% | –
CC(=O)Oc1ccc(C)cc1N1C(=O)c2ccc(C(=O)O)cc2C1=O | 2.51% | –
CCOc1ccc(C(=O)Nc2cc(OC)ccc2OC)cc1 | 10.8% | –
COc1ccccc1N1CCN(C(=O)CSc2nnc(-c3ccoc3C)o2)CC1 | – | 1.58 µM (active)
O=C(NC1(C(F)(F)F)NC(=O)N(C2CCCCC2)C1=O)c1ccco1 (stereo unspecified) | 2.2% | –
O=C(O)C1CCN(C(=O)c2cc(F)cc3c2OCOC3)CC1 | -4.59% | –
CCc1ccc(N2CC(O)=C(c3nc4ccccc4c(=O)[nH]3)C2=N)cc1 | -198% | –
COc1ccc(OCC(=O)Nc2nnc(-c3ccco3)s2)cc1 | – | 22.4 µM (active)
Cc1ccccc1OCCC(=O)OCC(=O)NC(C)c1ccccc1 (stereo unspecified) | 4.27% | –
CC/C=C\C/C=C\C/C=C\C/C=C\C/C=C\C/C=C\CCC(=O)NCCc1ccc(O)c(O)c1 | -7.38% | –
C=CCn1c(SCc2csc(C)n2)nc2scc(-c3ccc(C)o3)c2c1=O | – | 22.4 µM (active)
CCSc1ncnc2c(C#N)c3n(c12)CCCCC3 | – | 12.6 µM (active)
